The target in test [1] is DNA dC->dU-editing enzyme APOBEC-3G (Homo sapiens) (UniProt Q9HC16). In words: qHTS for inhibitors of Vif-A3G interactions: Validation (AID 588379). In outline:
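HeLa cells stably expressing Vif and A3G-eYFP, 700 cells/well, incubated overnight at 37 deg C, then exposed to compound overnight at 37 deg C. Inhibition of Vif-mediated degradation read as increased yellow fluorescence (Ex 488/Em 500-530) by laser-scanning cytometry.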
On the technique in general: In qHTS, concentration-response curves come from the screen itself.

The nature of test [2]: Cell Viability - LYMP1-002 - Assay at 16 hr (AID 948). Note: potency is the fitted concentration of half-maximal effect. In outline: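 Seed 2500 LYMP1-002 cells per well in complete medium and hold 5 hr at 37 C. Add compound across a concentration series and incubate 16 hr at 37 C. Add CellTiter-Glo, wait 30 min at room temperature, read luminescence.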
Test [3] can be described thus: Cell Viability - LYMP1-003 - Assay at 24 hr (AID 963). Note: potency is the fitted concentration of half-maximal effect. In outline:
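Acute toxicity in LYMP1-003 lymphoblastoid cells: 24 hr compound treatment at 37 C, ATP measured with CellTiter-Glo after 30 min at room temperature. AC50 derived by fitting the Hill equation to qHTS titrations.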

The nature of test [4]: Cell Viability - LYMP1-003 - Assay at 40 hr (AID 964). Note: potency is the fitted concentration of half-maximal effect; nearly all actives have a fitted effect of over 60% in size. Summed up: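 This qHTS cytotoxicity screen treats human lymphoblastoid cells (LYMP1-003) with compounds for 40 hr and quantifies cellular ATP via luciferase luminescence.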
Test [5] is described as follows: Cell Viability - LYMP2-004 (AID 966). Note: potency is the fitted concentration of half-maximal effect; nearly all actives have a fitted effect of over 65% in size. In outline: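 Acute toxicity is scored as a concentration-dependent drop in intracellular ATP, quantified by luciferase luminescence, in human lymphoblastoid cells exposed to compound for 24 hr. AC50 derives from Hill-equation modelling.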
The nature of test [6]: Cell Viability - LYMP2-005 (AID 967).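 Note: potency is the fitted concentration of half-maximal effect; cells exposed to compound for 24 h at 37 °C.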 In outline:
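Acute cytotoxicity is scored as a concentration-dependent drop in intracellular ATP in human lymphoblastoid LYMP2-005 cells after 24 h compound treatment. ATP is quantified by luciferase luminescence, and AC50 is derived by Hill-equation modelling.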

A short description of test [7]: Cell Viability - LYMP2-009 (AID 968).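 Note: potency is the fitted concentration of half-maximal effect; cells exposed to compound for 24 h at 37 °C; nearly all actives have a fitted effect of over 55% in size.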
Test [8] can be described thus: Cell Viability - LYMP2-025 (AID 976).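 Note: potency is the fitted concentration of half-maximal effect; cells exposed to compound for 24 h at 37 °C.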 Summed up: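 In qHTS format, LYMP2-025 lymphoblastoid cells in complete culture medium received compound for 24 hr; ATP-based CellTiter-Glo signal gave viability, with AC50 derived by Hill equation.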
Test [9] is described as follows: Cell Viability - LYMP2-002 (AID 977).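 Note: potency is the fitted concentration of half-maximal effect; compound exposure lasted 24 h at 37 °C.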 In outline:
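Cytotoxicity is scored as concentration-dependent loss of cellular ATP in a human lymphoblastoid line after 24 hr compound treatment at 37 C. AC50 is obtained by modelling concentration-response data with the Hill equation.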

Test [10] is described as follows: Cell Viability - LYMP1-002 - Assay at 24 hr (AID 993). Note: potency is the fitted concentration of half-maximal effect. In outline:
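qHTS, LYMP1-002 lymphoblastoid, 24 h cpd, 37 C, CellTiter-Glo ATP luminescence; AC50 via Hill eq.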

Test [11] can be described thus: Cell Viability - LYMP1-002 - Assay at 40 hr (AID 994). Note: potency is the fitted concentration of half-maximal effect; nearly all actives have a fitted effect of over 60% in size. Summed up:
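Viability in the human lymphoblastoid line was measured as intracellular ATP via CellTiter-Glo after 40 hr compound exposure. Tetraoctylammonium bromide served as positive control.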

Test [12] in a line: Cell Viability - LYMP2-022 (AID 987). Note: potency is the fitted concentration of half-maximal effect; nearly all actives have a fitted effect of over 55% in size. Summed up:
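Acute toxicity in a human lymphoblastoid line is scored as decreased intracellular ATP after 24 hr compound treatment at 37 C. ATP is measured by CellTiter-Glo luminescence; curves are fitted with the Hill equation to give AC50.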

A short description of test [13]: qHTS assay to identify small molecules that stimulate interleukin-8 (IL-8) secretion (AID 651758; active = well fitted activation curve with a large enough effect in the signal ratio; the % refers to the signal ratio; note: potency is the fitted concentration of half-maximal effect). Summed up:
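Secreted IL-8 measured by TR-FRET sandwich (cryptate and XL665 antibodies) from THP-1 cells exposed to compound overnight (16 hrs, 37 C).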

Drawing on PubChem BioAssay (NCATS), this text covers outcome and Potency for four compounds.

Records with an inconclusive call do not appear. Active and inactive are the calls of the source. Unless noted, calls come from the whole dose curve; as a rule, active = well fitted curve in the direction sought with a large enough effect; inconclusive = small, poorly fitted or top-dose-only effect, or another doubt; inactive = no such curve, though single readings can be large; an effect the other way counts as inactive or inconclusive.

Chain of DNA dC->dU-editing enzyme APOBEC-3G (Homo sapiens) (Q9HC16 whole entry, looked up): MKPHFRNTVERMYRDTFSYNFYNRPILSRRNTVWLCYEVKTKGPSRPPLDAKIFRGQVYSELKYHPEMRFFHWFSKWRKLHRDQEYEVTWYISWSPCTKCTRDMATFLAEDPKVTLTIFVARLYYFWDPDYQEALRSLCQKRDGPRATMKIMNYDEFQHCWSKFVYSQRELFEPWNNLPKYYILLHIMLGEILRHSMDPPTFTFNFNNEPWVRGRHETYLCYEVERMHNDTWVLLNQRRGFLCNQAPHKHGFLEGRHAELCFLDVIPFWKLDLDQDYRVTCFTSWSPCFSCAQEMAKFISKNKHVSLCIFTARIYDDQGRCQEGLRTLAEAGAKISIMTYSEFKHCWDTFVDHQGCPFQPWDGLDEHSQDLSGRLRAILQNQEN

In the case of `c1cc2c(cc1[C@H]1OC[C@@H]3[C@H]1CO[C@H]3c1ccc3c(c1)OCO3)OCO2`, in [1], the call was inactive.
As to `O=Nc1ccc(Nc2ccccc2)cc1`, the Potency in test [2] was 10 µM (active); in test [3] it was 10 µM (active); in [4], 7.94 µM (active); in test [5], 7.94 µM (active); in test [6] it was 10 µM (active); in test [7], 7.94 µM (active). In addition, the Potency in test [8] is 10 µM (active); in [9], 5.01 µM (active); in test [10] it was 7.94 µM (active); in [11] it was 12.6 µM (active).
With `C=CC(=O)OCC(CO)(COC(=O)C=C)COC(=O)C=C`, the Potency was 6.31 µM (active) in test [3]; 3.98 µM (active) in [4]; 2.51 µM (active) in [6]; 3.98 µM (active) in test [10]; 5.01 µM (active) in [11].
Regarding `c1cc(OCC2CO2)cc(OCC2CO2)c1` (configuration not stated), the Potency in test [5] is 20 µM (active); in test [7], 39.8 µM (active); in test [8], 50.1 µM (active); in [9], 39.8 µM (active); in test [12] it was 31.6 µM (active); in test [13], 42.2 µM (active).
